Data reported in PubChem BioAssay AID504832 (National Center for Advancing Translational Sciences (NCATS), 2011).
Out of some 310,000 compounds screened, about 18,000 (5.8%) were called active. Not shown: some 22% with an inconclusive outcome. Calls come from the whole dose curve; as a rule, active = well fitted inhibition curve with a large enough effect; inconclusive = small, poorly fitted or top-dose-only effect, or another doubt; inactive = no such curve, though single readings can be large or run the other way. Shown is part of a subset that was picked to be rich in actives. Non-standard residues stand in square brackets, D forms with d. Residues, ends and D or L forms follow the SMILES beside them. *: point of attachment. PhAc = O=C(Cc1ccccc1)*

Experiment: Primary qHTS for delayed death inhibitors of the malarial parasite plastid, 48 hour incubation
Conditions: P. falciparum luciferase growth in erythrocytes; series mostly up to 28.7 µM; activity change, negative = inhibition: at the top concentration
Summary of the method: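 Growth was read as firefly luciferase luminescence after a 48 h, 37 C, 5% CO2 exposure of compounds to reporter-bearing P. falciparum cultures (0.1% parasitemia, 2% hematocrit final) in Albumax-supplemented RPMI 1640.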
% is set by controls: 0 for no effect and ±100 for the full control effect; potency is the fitted concentration of half-maximal effect.

| SMILES | activity change, negative = inhibition | Potency |
| --- | --- | --- |
| CCN(CC)CCC(c1cc(OC)c(OC)c(OC)c1)c1c(OC)cc(OC)c2c(-c3ccccc3)cc(=O)oc12 (stereo not drawn) | – | 3.29 µM (active) |
| Cc1cc(C(F)F)nn1CC(=O)NC1CCCCCC1 | 10.4% (inactive) | – |
| Cc1nc(S(=O)(=O)c2ccc(Br)cc2)nc2c1CCC2 | -12.4% (inactive) | – |
| COc1nc(N=C(N)N)nc2c(C)cccc12 | – | 1.65 µM (active) |
| O=[N+]([O-])c1cccc(/C([O-])=C(/C(=S)Nc2ccccc2F)[n+]2ccccc2)c1 | 57.9% (inactive) | – |
| COc1cc(/C=N\NC(=O)CNC(=O)c2cccc([N+](=O)[O-])c2)ccc1O | 17.5% (inactive) | – |
| Cc1nc(C)c(-c2nnc(-c3cccc(S(=O)(=O)N(C)C)c3)o2)cc1C(=O)NN | 7.9% (inactive) | – |
| CCn1cc(C(=O)NCCC(=O)NCCO)c(=O)c2cc3c(cc21)OCO3 | 16.2% (inactive) | – |
| COc1ccc(S(=O)(=O)NCC(=O)NC2CC2)cc1OC | 6.1% (inactive) | – |
| CC(OC(=O)CN1C(=O)COc2ccccc21)C(=O)NCc1ccc(F)cc1 (stereo not drawn) | -14.5% (inactive) | – |
| C/C(=N\NC(=O)c1cccc([N+](=O)[O-])c1)c1cccnc1 | 40.6% (inactive) | – |
| CC(C)n1c(=O)[nH]c2cc(C(=O)Nc3ccccc3)ccc21 | 9.6% (inactive) | – |
| CN1CCN(c2ccc(S(=O)(=O)Nc3ccccc3)cc2[N+](=O)[O-])CC1 | 3.28% (inactive) | – |
| Cc1cc(S(=O)(=O)c2cc3ccc(O)c(C)c3oc2=O)ccc1F | 8.19% [at 0.00184 µM] (inactive) | – |
| CN(C1CCS(=O)(=O)C1)S(=O)(=O)c1ccc2ccccc2c1 (stereo not drawn) | 6.76% (inactive) | – |
| Cc1ccc2nc(N3C(=O)C(O)=C(C(=O)c4ccco4)C3c3cccc(O)c3)sc2c1 (stereo not drawn) | 93% (inactive) | – |
| Cc1cc(C)n(CC(O)COc2ccc(C(C)(C)C)cc2)n1 (stereo not drawn) | -22.6% (inactive) | – |
| COc1ccc(C2=NN(C(=O)c3ccccc3C(=O)O)C(c3ccccc3O)C2)cc1 (stereo not drawn) | 8.81% (inactive) | – |
| Cc1occc1-c1nnc(SCC(=O)NC2(C#N)CCCC2)n1C | 1.05% (inactive) | – |
| COc1cc(OC)c(N2CC(C(=O)Nc3cc(Cl)ccc3N3CCOCC3)CC2=O)cc1Cl (stereo not drawn) | – | 11.7 µM (active) |
| CCOc1ccc(CNC(=O)CCC(=O)N2CCSc3ccccc32)cc1 | 10.3% (inactive) | – |

| SMILES | activity change, negative = inhibition | Potency |
| --- | --- | --- |
| COC(=O)c1ccccc1NC(=O)CSc1nc2c(c(=O)[nH]1)CCC2 | 20.7% (inactive) | – |
| COc1ccc(S(=O)(=O)NC(C)C(=O)NCc2ccncc2)cc1Cl (stereo not drawn) | 0.828% (inactive) | – |
| CN(C(=O)CSc1nnc(-c2ccc(C(C)(C)C)cc2)n1C)C1CCS(=O)(=O)C1 (stereo not drawn) | -24.5% (inactive) | – |
| CCOCCCNC(=O)C1(O)c2cc(Br)ccc2NC(=O)N1c1ccc(C)c(C)c1 (stereo not drawn) | -7.48% [at 0.00184 µM] (inactive) | – |
| O=C(O)c1ccc(N/N=C/c2cn(-c3ccccc3)nc2-c2cccs2)cc1 | – | 0.828 µM (active) |
| CC(=O)Nc1ccc(-c2csc(NC(=O)Nc3ccccc3)n2)cc1 | -5.54% (inactive) | – |
| COc1c(O)ccc2c1CN1CCc3cc4c(cc3C1C2)OCO4 (stereo not drawn) | – | 1.85 µM (active) |
| CC(C)CN(C(=O)c1ccc2c(c1)OCO2)C1CCS(=O)(=O)C1 (stereo not drawn) | 15.5% (inactive) | – |
| O=C(Cc1ncc(C(F)(F)F)cc1Cl)Nc1cccc(Br)c1 | 24% (inactive) | – |
| Cc1cc(C(F)(F)F)nc(SCC(=O)Nc2nccs2)n1 | 11.1% (inactive) | – |
| Cc1cc(C)cc(C(=O)NCCN2CCOCC2)c1 | 4.04% (inactive) | – |
| CC1(C)CCc2nc(SCc3ccccc3)c(C#N)cc2C1 | – | 5.22 µM (active) |
| Cc1cccc(/C=N/NC(=O)CNc2cccc3ccccc23)n1 | 26.1% (inactive) | – |
| CCCCn1c(N)c(N(CCC(C)C)C(=O)c2ccc([N+](=O)[O-])o2)c(=O)[nH]c1=O | 0.374% (inactive) | – |
| CCc1ccc(OCC2c3cc(OC)c(OC)cc3CCN2C(C)=O)cc1 (stereo not drawn) | -21% (inactive) | – |
| CCOC(=O)C1(Cc2ccccc2C)CCCN(C(=O)CN2C(=O)CSC2=O)C1 (stereo not drawn) | 18% (inactive) | – |
| COc1cccc(C(=O)NCCS(=O)(=O)NCC2CCCO2)c1 (stereo not drawn) | 3.22% (inactive) | – |
| CC(C)C[C@@H](NC(=O)[C@H]1CCCN1C(=O)Cc1ccccc1)C(N)=O (PhAc-[dP]-[dL]-NH2) | 8.09% [at 0.00184 µM] (inactive) | – |
| CCn1c(SCC(=O)N/N=C/C=C/c2ccccc2[N+](=O)[O-])nnc1-c1ccccc1 | -3% (inactive) | – |
| CCC1CCCCN1C(=S)Nc1ccc(S(=O)(=O)Nc2ncccn2)cc1 (stereo not drawn) | 2.45% (inactive) | – |
| Cc1c(C(=O)N2CCN(c3ccc(F)cc3)CC2)oc2c1C(=O)CCC2 | 15.9% (inactive) | – |

| SMILES | activity change, negative = inhibition | Potency |
| --- | --- | --- |
| CCOc1cccc(SCc2noc(C(=O)NC(C)C)c2C(=O)O)c1 | 21.5% (inactive) | – |
| Cc1ccc(N2C(=O)CC(Nc3cccc4ccccc34)C2=O)cc1 (stereo not drawn) | 18.2% (inactive) | – |
| COc1ccc(CC(=O)N/N=C(\C)c2ccccn2)cc1 | – | 3.29 µM (active) |
| COc1ccc(CCNC2=C(Cl)C(=O)N(Cc3ccccc3)C2=O)cc1OC | – | 11.7 µM (active) |
| CCn1c(=S)sc2c(=O)n(CC(=O)Nc3ccc(OC)cc3)c(C)nc21 | 33.1% (inactive) | – |
| CC(=O)c1cc(-c2ccccc2)n(CC(=O)NC2CCCCC2)c1C | -4.84% (inactive) | – |
| CCOc1ccc(S(=O)(=O)N2CCCCC2)cc1NC(=O)CN1CCCC1c1cccs1 (stereo not drawn) | – | 4.65 µM (active) |
| CCSc1nnc(SCC(=O)NNC(=O)c2ccccc2F)s1 | 17.2% (inactive) | – |
| CSCCC(NC(=O)c1ccccc1)C(=O)N1CCN(Cc2ccc(Cl)cc2)CC1 (stereo not drawn) | – | 2.94 µM (active) |
| CC(C)C(=O)Nc1c2c(nn1-c1ccccc1)CSC2 | 6.94% (inactive) | – |
| CCOC(=O)Cc1ncccc1C(=O)Nc1ccc(OC)cc1 | – | 13.1 µM (active) |
| Cc1noc(C)c1COC(=O)COc1ccc(-c2ccccc2)cc1 | 34.9% (inactive) | – |
| Cc1cc(N2CCN(c3ccccc3)CC2)nc(N2CCOCC2)n1 | -20.2% (inactive) | – |
| Cc1ccc(Cl)cc1N1CCN(C(=O)c2cccc3c(=O)c(C)c(-c4ccccc4)oc23)CC1 | – | 9.28 µM (active) |
| C[C@@H]1CC[C@@]2(OC1)O[C@H]1C[C@H]3[C@@H]4CC=C5C[C@@H](O)[C@H](O)C[C@]5(C)C4CC[C@]3(C)[C@H]1[C@@H]2C (stereo partly drawn) | 29.2% (inactive) | – |
| CCN(CC)S(=O)(=O)c1ccc(N2CCOCC2)c(NC(=O)C2CSC3(C)CCC(=O)N23)c1 (stereo not drawn) | 0% (inactive) | – |
| O=C(Nc1cccc(Cl)c1)c1cc(S(=O)(=O)N2CCCCC2)c[nH]1 | 19.9% (inactive) | – |
| CC(=O)c1nn(-c2cccc(C(F)(F)F)c2)c(=O)[nH]c1=O | -16.7% (inactive) | – |
| CSc1ncnc2sc(C)c(C)c12 | -21.6% (inactive) | – |
| CC(=O)Nc1ccc(NC(=O)CCCNC(=O)c2ccc(Cl)cc2)cc1 | 5.13% (inactive) | – |
| CSc1nc(N)c(C#N)c(-c2ccccc2Cl)c1C#N | 3.07% (inactive) | – |
